The text below walks through data of PubChem BioAssay AID1814 (Broad Institute, 2009).

The whole screen tested about 300,000 compounds, of which about 22,000 (7.3%) were called active. About 2% were inconclusive and are not listed. Cut-off read from the data, not from the text of the source: active = activity score below about -60%; inconclusive = mostly about -28% to -61%; inactive = positive scores. This excerpt belongs to a sample that is enriched for actives.

The assay can be described thus: Activators working through SNCA 5'UTR binding (MLPCN) (AID 1814). The note with it: alpha-synuclein 5'UTR reporter, activators screen; hits give low values; tested at 7.5 µM.
Regarding `O=C(c1ccc(Cl)cc1)c1cnc(Nc2ccccc2)s1`, the activity score was -159% (active). Under `CN(C)S(=O)(=O)N1CCC(Oc2cccc(C(=O)NCCCC3CCCC3)c2)CC1` stands -70.6% (active); under `Cc1cc2c(C)nc(N/N=C/c3ccccc3)nc2o1`, -123% (active); under `CSCc1ccc(C(=O)Nc2cc(C)cc(C)c2)cc1`, -126% (active). Turning to `Nc1ccccc1/C=N\N=C/c1ccccc1N`, the activity score was -112% (active). As for `Cc1ccc(-c2csc(NC(=O)C3=COCCO3)n2)cc1C`, the activity score was -176% (active). With `COc1ccccc1-c1cc(C(=O)N2CCCCC2)no1`, the activity score was -93.5% (active). With `COc1cccc(NC(=S)NCc2ccccn2)c1` the figure was -101% (active); with `Cc1ncc(CC(=O)n2cc(C(=O)c3cc(Cl)ccc3O)cn2)s1`, -71% (active); with `O=C(NNC(=O)c1cc2c(s1)CCCC2)c1ccccc1`, -80.5% (active). With `COc1ccccc1N1CCN(/N=C/c2ccc(O)cc2O)CC1` the figure was -147% (active); with `COc1ccc(S(=O)(=O)N2CCCC(C(=O)Nc3ccc(NC(=O)c4ccccn4)cc3)C2)cc1` (stereo not given), -87.5% (active); with `Cc1oc2c(c1C(=O)N1CCOCC1)C(=O)c1ccccc1C2=O`, 101% (inactive). For `Cc1ccc(NC(=O)Nc2cccc(C(F)(F)F)c2)nc1`, the activity score is -115% (active). In the case of `Cn1c(-c2ccc(C(=O)c3ccccc3)s2)nc2ccccc21`, the activity score was -73.8% (active). With `CCC(=O)Nc1ccc(-c2ccc(N3CCCCC3)nn2)cc1` the figure was -132% (active); with `S=c1nc(C23CC4CC(CC(C4)C2)C3)nc2sccn12`, -162% (active); with `N#CC(=C1CCCC1)c1nc(-c2ccc(Cl)cc2)cs1`, -189% (active). With `C=CCOc1ccc(/C=C2\SC(=S)N(CCC(=O)O)C2=O)cc1` the figure was 80% (inactive). For the molecule `Cc1ccc(-n2ncc3c2ncn2nc(-c4ccco4)nc32)c(C)c1`, the activity score was -88.8% (active). Take `CCn1nnnc1SCC(=O)c1ccc(C)cc1C`: the activity score is -81% (active). Turning to `Cc1csc(NC(=O)c2ccc(C)s2)n1`, the activity score was -174% (active). With `CSCCNC(=O)c1ccc2nc(Cc3ccccc3F)oc2c1` the figure was -130% (active); with `CC(C)c1cc(C(N)=O)c(NC(=O)c2cccc(COc3ccc(Br)cc3)c2)s1`, -194% (active).

Regarding `O=C(CN1C(=O)c2ccccc2S1(=O)=O)N1CCc2ccccc21`, the activity score is 93.5% (inactive). Under `CC(C)c1ccc(NC(=O)NC2CCCCC2)cc1` stands -244% (active); under `COc1ccccc1Nc1ncnc2c1oc1ccccc12`, -147% (active). Under `COc1ccc(-c2cn(-c3ccc(OC)cc3)c(=S)[nH]2)cc1` stands -129% (active). Turning to `CCCCCCCCn1c2c(c(=N)c3c1CCC3)CCCC2`, the activity score is 101% (inactive).

For `Cc1ccc(C(=O)Nc2nc3ccc(Cl)cc3s2)o1`, the activity score was -183% (active). With `CCN(CC)c1ccc(C(=O)c2cnc(/N=C/N(C)C)s2)cc1` the figure was -64.1% (active). With `c1cnc(Nc2nc(-c3ccc4ccccc4c3)cs2)nc1` the figure was -125% (active); with `O=C(Nn1c(SCc2ccc([N+](=O)[O-])cc2)nc2ccccc2c1=O)c1ccc(F)cc1`, -81.2% (active); with `COC(=O)C1C(=O)c2c([nH]c(C(=O)OCCSC)c2C)CC1C` (stereo not given), -117% (active). Under `CCOC(=O)c1cnc(-n2nc(C)cc2C)nc1NNc1cc(C)nc(-c2ccccc2)n1` stands 105% (inactive). In the case of `COc1cccc(/C=N/Nc2cc(C)nc(-c3ccccc3O)n2)c1O`, the activity score is 82.8% (inactive).

With `CC(C)c1ccc(Nc2ncccc2C#N)cc1`, the activity score was -111% (active). Under `Cc1c(C(=O)NC2CCCCC2)oc2ccccc12` stands -82.5% (active); under `CCOC(=O)c1c(C)nc(-c2ccccc2)nc1NC(=O)C(C)C`, -83.8% (active); under `O=C(NCc1cccnc1)C(=O)Nc1nc(-c2ccccc2)cs1`, -99% (active). `Cc1nn2cc(-c3ccc(Cl)cc3)cnc2c1Br`: the activity score is -110% (active).

Take `O=C(Nc1ncc([N+](=O)[O-])s1)C1COc2ccccc2O1` (stereo not given): the activity score was -93.3% (active). With `CC(=O)Nc1ccc(C(=O)/C=C/c2ccc[nH]2)cc1` the figure was -142% (active). In the case of `O=C(NNC(=S)Nc1ccc(Br)cc1Cl)c1ccco1`, the activity score was -157% (active). Regarding `O=C(Cc1ccc(F)cc1)N/N=C/c1ccc2c(c1)OCO2`, the activity score is -93.4% (active). With `Cc1cc(OCc2cc(C(=O)NCc3cc(C(C)C)no3)no2)cc(C)c1Cl` the figure was -135% (active).

As for `O=C(OCc1ccc(-c2ccccc2)cc1)c1cccc(O)c1`, the activity score was -109% (active). Under `COc1ccc(/C=C2\SC(=S)N(CCCC(=O)NC3CCCC3)C2=O)cc1OC` stands 83.7% (inactive); under `CCN1CCN(c2ccc([N+](=O)[O-])cc2C(=O)c2ccc(Cl)cc2)CC1`, -107% (active).

In the case of `CCOc1cccc2c1OC1(CCCCC1)N1N=C(c3cccnc3)CC21` (stereo not given), the activity score is -77% (active). With `CC[n+]1cc(C)ccc1/C=C/c1ccc(N(C)C)cc1` the figure was 90.6% (inactive). `O=C(Nc1ccc2c(c1)OCCO2)c1cnccn1`: the activity score was -68.9% (active). Under `COc1cccc2cc(C(N)=O)/c(=N\NC(=O)c3ccccc3)oc12` stands -61.9% (active); under `Cc1ccc(/C=N/NC(=S)NC2CCCCC2)o1`, -135% (active). Under `Cc1ccc(Nc2nc(N)nc(CSc3nnc(C)s3)n2)cc1` stands -63.8% (active); under `O=C(c1nnc(-c2ccc(Cl)cc2)o1)C1CCCC1`, -86.2% (active); under `O=C(c1cccs1)N1CCCC(c2nc(-c3ccc(F)cc3)no2)C1` (stereo not given), -91.6% (active).

On to `CC(=O)c1sc(NC(=O)c2ccc(C)cc2)nc1C`, for which the activity score is -112% (active). For `O=C(c1cc(COc2ccc(F)c(F)c2)on1)N1CCOCC1`, the activity score is -68.2% (active).

In the case of `COc1cccc(/C=N/Nc2ccc(Cl)nn2)c1`, the activity score was -168% (active). Consider `O=c1c2c(-c3ccccc3)ccnc2[nH]n1-c1ccccc1`, for which the activity score is -127% (active).

As to `CC(C)(C)c1cc(C(=O)N/N=C/c2ccc([N+](=O)[O-])s2)n[nH]1`, the activity score was 64% (inactive). Take `CN1CCN(c2ccc(NC(=O)c3ccc4c(c3)OCCO4)cc2Cl)CC1`: the activity score is -66.8% (active).

On to `Cc1ccc(NC(=O)c2sc3nc(N)c(C#N)cc3c2N)cc1`, for which the activity score was -133% (active). Take `CN(CCO)c1ccc(/C=N/Nc2nncc3ccccc23)cc1`: the activity score is 57.2% (inactive). As for `COc1ccc(OCc2cc(C(=O)N3CCCC3)no2)c2ccccc12`, the activity score is -148% (active).

`Oc1c(Cl)cc(Cl)c(Cl)c1Cc1c(O)c(Cl)cc(Cl)c1Cl`: the activity score was 77.3% (inactive). Under `Brc1ccc(C2CC(c3ccccc3)=Nc3ccccc3N2)cc1` (stereo not given) stands -141% (active). Under `COc1ccc(-c2noc(-c3cccc(OC)c3OC)n2)cc1OC` stands -193% (active); under `C/C(=N\NC(=O)c1ccccc1F)c1ccccn1`, 83% (inactive). With `O=C(CSC(=S)N1CCCCC1)c1c(F)cccc1F` the figure was -175% (active); with `COC(=O)c1ccc(Sc2ccc(F)cc2)c(N)c1`, -107% (active); with `N/C(=N\OC(=O)c1ccc2c(c1)OCO2)c1ccc(Br)cc1`, -162% (active).

In the case of `Oc1oc(-c2ccccc2Br)nc1/C=N/c1ccccn1`, the activity score was -124% (active). Under `COc1ccc(C2=NN(C(=O)c3ccccc3C(=O)O)C(c3ccccc3O)C2)cc1` (stereo not given) stands -171% (active); under `COc1cccc(C(=O)Nc2nc3ccc(S(C)(=O)=O)cc3s2)c1`, -102% (active). `CC(C)CC(=O)N/C(N)=N/c1nc2ccccc2s1`: the activity score is -93.4% (active). With `C/C(=N/Nc1nc(-c2ccccc2)c(CC(=O)O)s1)c1ccccc1` the figure was -168% (active); with `Cc1ccc(O)c(-c2cc(C(=O)NCc3ccccc3)[nH]n2)c1`, -148% (active); with `COc1cccc(/C=N/NC(=O)c2[nH]nc3c2CCc2ccccc2-3)c1O`, 76.4% (inactive). With `CN(c1cccc(NC(=O)Nc2ccc(Cl)cc2)c1)S(C)(=O)=O` the figure was -112% (active). Under `COc1ccccc1NC(=O)c1ccc(C)s1` stands -227% (active). Consider `N#Cc1ccccc1NC(=O)c1ccc2c(c1)OCO2`, for which the activity score is -87.9% (active). `CCOC(=O)c1ccc2c(c1)nc(C)n2CC`: the activity score is -141% (active). Under `O=C(CCc1ccccc1)Nc1ncc([N+](=O)[O-])s1` stands -165% (active).

`O=C(Nc1ccccc1Cl)c1ccc2nsnc2c1`: the activity score was -133% (active). Turning to `CSc1ccccc1-c1nnc(-c2ccc(Cl)cc2)o1`, the activity score was -146% (active). With `COc1ccccc1Nc1ncc(C(C)=O)c(C)n1` the figure was -80.4% (active). Turning to `CSCCC(NC(=O)c1ccco1)C(=O)Nc1cc(C)ccn1` (stereo not given), the activity score was -130% (active).

For the molecule `CC(Cc1cccs1)NC(=O)NC1CCCCC1` (stereo not given), the activity score is -95.9% (active). Turning to `CCCc1ccc(OCCNC(=O)c2ccco2)cc1`, the activity score is -90.6% (active). With `O=C(Cn1c(=S)nc2ccccn21)N1CCc2ccccc2C1` the figure was -96.2% (active).

For the molecule `O=C(N/N=C/c1ccc(Cl)c(Cl)c1)c1ccc2nc[nH]c2c1`, the activity score was -191% (active). Under `Cc1ccc(Nc2nc(-c3ccc(O)cc3O)cs2)nc1` stands -189% (active); under `Cc1cccc(NC(=O)c2cccc(C(F)(F)F)c2)c1`, -71.9% (active). As for `CCN(CC)S(=O)(=O)c1ccc(-c2cn3ccc(C)cc3n2)cc1`, the activity score was -169% (active). Regarding `CCCC1(C(=O)OC)NC(c2ccco2)C2C(=O)N(C)C(=O)C21` (stereo not given), the activity score is 27.8% (inactive). Consider `CSc1ccc(/C=N/NC(=O)c2cccc(Cl)c2)cc1`, for which the activity score is -142% (active). Under `CCOc1ccc(OCc2cccc(C(=O)N(CC)CC)c2)cc1` stands 50.8% (inactive); under `O=C(CSCc1ccccc1)Nc1ccccc1`, -126% (active); under `O=C(c1cc(COc2c(F)cccc2F)on1)N1CCSCC1`, -165% (active). On to `COc1ccc(OCCCn2cccc2/C=C2/C(=N)N3OC(C)=CC3=NC2=O)cc1`, for which the activity score was -95.9% (active). With `Cc1ccc(-c2cc(C(=O)NCc3cn(C)nc3C)c3cc(Br)ccc3n2)cc1` the figure was -87.5% (active); with `CCNC(=O)CSc1nc(-c2ccccc2)cs1`, -105% (active); with `COc1ccc(C2Nc3ccccc3C(=O)N2c2ccc(Cl)cc2)cc1Cn1cc([N+](=O)[O-])cn1` (stereo not given), -111% (active).
